The antibiotic and cytotoxicity screens of Wong et al. (2023)
The whole screen tested about 39,000 compounds, of which about 3,300 (8.5%) were called active. The full list was thinned out, with actives kept by preference.

These compounds were tested on HepG2 (assay: cytotoxicity call (relative viability < 0.9)). Settings: 10 µM.

SMILES | cytotoxicity call
Cc1ccc(S(=O)(=O)N2C[C@H](O)COC[C@@H]3O[C@H](CC(=O)NCc4ccc5c(c4)OCO5)CC[C@H]32)cc1 | active
CN(C)CC#Cc1ccc([C@@H]2[C@@H](CO)N3C(=O)CN(C(=O)CN(C)C)C[C@@H]23)cc1 | inactive
COc1ccc(CN(C)C[C@@H]2Oc3ccc(NC(=O)Nc4ccc(C(F)(F)F)cc4)cc3C(=O)N([C@H](C)CO)C[C@@H]2C)cc1 | active
C[C@@H]1CCCCO[C@@H](CN(C)Cc2ccc3c(c2)OCO3)[C@H](C)CN([C@H](C)CO)C(=O)c2cc(NS(=O)(=O)c3ccc(F)cc3)ccc2O1 | inactive
O=C(O)CC1CCOCC1 | inactive
COc1ccc(NC(=O)Nc2ccc3c(c2)CC(=O)N([C@H](C)CO)C[C@H](C)[C@H](CN(C)Cc2ccc(-c4ccccc4)cc2)O3)cc1 | active
C[C@H](CO)N1C[C@H](C)[C@@H](CN(C)C(=O)Nc2ccc3c(c2)OCO3)OCCCC[C@H](C)Oc2ccc(NS(=O)(=O)c3ccc(F)cc3)cc2C1=O | inactive
COCCOC(=O)N1C(=O)[C@@]2(c3cc(C#CC4(O)CCCCCC4)ccc31)[C@H](C(=O)N1CCCCCCC1)[C@H]1C(=O)O[C@H](c3ccccc3)[C@H](c3ccccc3)N1[C@@H]2c1ccc(OCCO)cc1 | active
CC(C)(C)NCC(O)COc1ccccc1C1CCCC1.O=S(=O)(O)O (stereo unspecified) | active
COC(=O)N[C@H](C(=O)N1CC2(CC2)C[C@H]1c1nc(-c2ccc3c(c2)C(F)(F)c2cc(-c4ccc5nc([C@@H]6[C@H]7CC[C@H](C7)N6C(=O)[C@@H](NC(=O)OC)C(C)C)[nH]c5c4)ccc2-3)c[nH]1)C(C)C | inactive
C[C@@H]1CN([C@@H](C)CO)C(=O)c2cc(NC(=O)Nc3ccc(F)cc3)ccc2O[C@@H]1CN(C)Cc1ccc(C(=O)Nc2ccccc2N)cc1 | inactive
CC1(C)C=Cc2c(c3c(c4c(=O)c(-c5ccc(O)cc5)coc24)OC(C)(C)CC3)O1 | inactive
C/C(C[P+](c1ccccc1)(c1ccccc1)c1ccccc1)=N\NC(=O)CCCCCC(=O)Nc1ccccc1O | inactive
C[C@@H]1CN([C@H](C)CO)C(=O)c2cc(NC(=O)Cc3ccccc3)ccc2O[C@@H](C)CCCCO[C@@H]1CN(C)Cc1ccc2c(c1)OCO2 | inactive
C[C@H]1CN([C@@H](C)CO)C(=O)Cc2cc(NS(=O)(=O)c3ccccc3)ccc2O[C@H]1CN(C)S(=O)(=O)c1ccc(F)cc1 | inactive
CC(C)(C)[S@@](=O)N1Cc2cc(C(=O)N3CCc4ccccc4C3)nc(-c3cccc(-c4cccnc4)c3)c2[C@H]1CCO | inactive
C[C@@H]1CN([C@@H](C)CO)C(=O)c2cc(NC(=O)Nc3ccc(F)cc3)ccc2O[C@H]1CN(C)Cc1ccc(Cl)c(Cl)c1 | inactive
Cc1cc2n(c(=O)c1C(N)=O)CCO2 | inactive
CC(C)NC(=O)N(C)C[C@H]1Oc2c(NS(=O)(=O)c3ccccc3)cccc2C(=O)N([C@H](C)CO)C[C@@H]1C | inactive
O=C(C[C@@H]1C=C[C@H](NC(=O)C2CC2)[C@H](CO)O1)NCCCN1CCOCC1 | inactive
O=C(C[C@@H]1C[C@H]2c3cc(NC(=O)Nc4ccccc4F)ccc3O[C@H]2[C@@H](CO)O1)NCc1ccc(Oc2ccccc2)cc1 | inactive
CCNC(=O)C[C@H]1C=C[C@@H](NC(=O)C2CCOCC2)[C@@H](CO)O1 | inactive

SMILES | cytotoxicity call
COCCOC(=O)N1C(=O)[C@@]2(c3cc(C#CC4(O)CCCCCC4)ccc31)[C@H](C(=O)N1CCN(c3ncccn3)CC1)[C@H]1C(=O)O[C@H](c3ccccc3)[C@H](c3ccccc3)N1[C@@H]2c1ccc(OCCO)cc1 | inactive
C[C@@H]1CN([C@H](C)CO)C(=O)Cc2cc(NC(=O)Nc3ccc(F)cc3)ccc2O[C@H]1CN(C)Cc1ccc(-c2ccccc2)cc1 | active
Cc1noc(C)c1S(=O)(=O)Nc1ccc2c(c1)C(=O)N([C@@H](C)CO)C[C@@H](C)[C@@H](CN(C)Cc1ccc3c(c1)OCO3)O2 | inactive
C[C@@H]1C(=O)O[C@@H]2C[C@@](C)(O)[C@H]3C[C@H]4O[C@@]4(C)[C@@]3(O)C(=O)[C@@H]12 | inactive
O=C(NCc1ccccn1)C1CCNCC1 | inactive
C[C@@H]1CN([C@H](C)CO)C(=O)c2cccc(NC(=O)c3cnccn3)c2O[C@@H]1CN(C)Cc1ccc2c(c1)OCO2 | inactive
COc1ccc(CN(C)C[C@@H]2Oc3ccc(NC(=O)Nc4ccc(C(F)(F)F)cc4)cc3CC(=O)N([C@H](C)CO)C[C@H]2C)cc1 | inactive
CSc1cccc2sc(Nc3ccc(Cl)cc3)nc12 | inactive
C[C@H]1CN([C@@H](C)CO)C(=O)CCCn2cc(nn2)CO[C@H]1CN(C)C(=O)c1ccc(N2CCN(C)CC2)cc1 | inactive
O=C(C[C@H]1CC[C@H]2[C@@H](COC[C@@H](O)CN2Cc2ccccc2F)O1)N[C@H]1CCN(Cc2ccccc2)C1 | inactive
O=C(C[C@H]1CC[C@@H]2[C@H](COC[C@@H](O)CN2Cc2cc(F)ccc2F)O1)N[C@H]1CCN(Cc2ccccc2)C1 | active
C[C@H]1CN([C@@H](C)CO)C(=O)Cc2cc(NC(=O)CCC(F)(F)F)ccc2O[C@@H]1CN(C)S(C)(=O)=O | inactive
NC(=O)OCC(COC(N)=O)c1ccccc1 | inactive
Cc1noc(C)c1NC(=O)N(C)C[C@H]1Oc2ccc(NS(=O)(=O)c3ccccc3)cc2CC(=O)N([C@@H](C)CO)C[C@@H]1C | inactive
C[C@@H]1CN([C@@H](C)CO)C(=O)c2cc(NS(=O)(=O)c3ccccc3)ccc2O[C@@H](C)CCCCO[C@@H]1CN(C)C(=O)Nc1cccc2ccccc12 | inactive
C[C@@H]1CN([C@@H](C)CO)C(=O)c2cccc(NC(=O)Nc3ccc(F)cc3)c2O[C@H]1CN(C)Cc1ccc(-c2ccccc2)cc1 | inactive
Cc1ccc(S(=O)(=O)Nc2ccc3c(c2)C(=O)N([C@H](C)CO)C[C@H](C)[C@@H](CN(C)Cc2ccc(Oc4ccccc4)cc2)O3)cc1 | inactive
Cc1noc(C)c1NC(=O)N(C)C[C@@H]1OCCCC[C@H](C)Oc2ccc(NC(=O)c3ccccc3)cc2C(=O)N([C@@H](C)CO)C[C@H]1C | inactive
C[C@@H]1CCCCO[C@@H](CN(C)C(=O)C2CCCCC2)[C@@H](C)CN([C@@H](C)CO)C(=O)c2cc(NC(=O)Nc3ccccc3)ccc2O1 | active
C[C@@H]1CN([C@H](C)CO)C(=O)c2cccc(NC(=O)NC3CCCCC3)c2O[C@@H]1CN(C)Cc1ccc(Oc2ccccc2)cc1 | inactive
COc1ccc2c3c([nH]c2c1)[C@H](CO)N(C[C@]13CCN(CC1)C(=O)c1cccnc1)C(=O)c1cccnc1 | inactive
Cc1noc(C)c1S(=O)(=O)Nc1cccc2c1O[C@H](CN(C)Cc1ccc(C(=O)O)cc1)[C@@H](C)CN([C@H](C)CO)C2=O | inactive

SMILES | cytotoxicity call
C[C@H](CO)N1C[C@H](C)[C@@H](CN(C)CC2CCCCC2)Oc2ccc(NC(=O)Nc3ccc(C(F)(F)F)cc3)cc2C1=O | inactive
CCC(C)(C)C(=O)C(=O)N1CCCC[C@H]1C(=O)O[C@@H](CCc1ccc(OC)c(OC)c1)c1cccc(OCC(=O)NCCc2ccc(O)cc2)c1 | inactive
Cc1ccc(S(=O)(=O)Nc2ccc3c(c2)C(=O)N([C@@H](C)CO)C[C@@H](C)[C@@H](CN(C)S(=O)(=O)c2c(C)noc2C)O3)cc1 | inactive
C[C@@H]1CCCCO[C@H](CN(C)C(=O)NC2CCCCC2)[C@H](C)CN([C@H](C)CO)C(=O)c2cc(NC(=O)Nc3cccc4ccccc34)ccc2O1 | inactive
O=C1C[C@@H](c2ccc(O[C@@H]3O[C@H](CO)[C@@H](O)[C@H](O)[C@H]3O)cc2)Oc2cc(O)ccc21 | inactive
C[C@@H]1CN([C@H](C)CO)C(=O)CCCn2nncc2CO[C@@H]1CN(C)C(=O)Nc1ccnc(N2CCOCC2)c1 | inactive
C[C@H](CO)N1C[C@H](C)[C@@H](CN(C)S(=O)(=O)c2ccc(Cl)cc2)OCCCC[C@H](C)Oc2ccc(NC(=O)CCC(F)(F)F)cc2C1=O | inactive
O=C(NC1CC1)c1n[nH]c(=O)c2ccccc12 | inactive
C[C@H](CO)N1C[C@H](C)[C@@H](CN(C)Cc2ccc(C(=O)Nc3ccccc3N)cc2)Oc2c(NC(=O)c3nc4ccccc4s3)cccc2C1=O | active
C[C@@H]1CN([C@H](C)CO)C(=O)c2cccc(NC(=O)Nc3ccc(F)cc3)c2O[C@H]1CN(C)Cc1ccc(-c2ccccc2)cc1 | active
C[C@@H]1CN([C@H](C)CO)C(=O)c2cc(NS(=O)(=O)c3ccccc3)ccc2O[C@@H](C)CCCCO[C@@H]1CN(C)S(C)(=O)=O | inactive
COc1ccc(S(=O)(=O)N(C)C[C@H]2Oc3c(NS(=O)(=O)c4ccccc4)cccc3C(=O)N([C@H](C)CO)C[C@H]2C)cc1 | inactive
C[C@H](CO)N1C[C@H](C)[C@@H](CN(C)Cc2ccc(C(F)(F)F)cc2)Oc2ccc(NC(=O)Nc3ccc4c(c3)OCO4)cc2CC1=O | inactive
C[C@@H]1CN([C@H](C)CO)C(=O)c2cccc(NC(=O)C3CCOCC3)c2O[C@H]1CN(C)Cc1ccc(C(=O)O)cc1 | inactive
O=C1O[C@H](c2ccccc2)[C@H](c2ccccc2)N2[C@H]1[C@@H](C(=O)O)[C@]1(C(=O)Nc3ccc(Cl)cc31)[C@H]2c1ccc(F)cc1 | inactive
C[C@@H]1CCCCO[C@@H](CN(C)C(=O)NC2CCCCC2)[C@H](C)CN([C@@H](C)CO)C(=O)c2cc(NC(=O)Nc3ccc(C(F)(F)F)cc3)ccc2O1 | inactive
Cc1ccc(S(=O)(=O)N2C[C@H](O)COC[C@H]3O[C@@H](CC(=O)NCc4ccc(Cl)c(Cl)c4)CC[C@@H]32)cc1 | active
O=C1C(CCS(=O)c2ccccc2)C(=O)N(c2ccccc2)N1c1ccccc1 (stereo unspecified) | inactive
C[C@H](CO)N1C[C@H](C)[C@H](CN(C)Cc2ccc(C(F)(F)F)cc2)OCCCC[C@H](C)Oc2ccc(N(C)C)cc2C1=O | inactive
C[C@@H]1CN([C@@H](C)CO)C(=O)c2cc(NS(=O)(=O)c3ccc(F)cc3)ccc2O[C@@H](C)CCCCO[C@@H]1CN(C)C(=O)Cc1ccccc1 | inactive
C[C@@H]1CN([C@@H](C)CO)C(=O)Cc2cc(NC(=O)Nc3ccc(C(F)(F)F)cc3)ccc2O[C@@H]1CN(C)C(=O)Nc1cccc2ccccc12 | inactive
COc1ccc([Si](C)(C)[C@@H]2[C@@H](CCO)O[C@]3(C(=O)N(Cc4cccc(N5C(=O)c6cccc7cccc5c67)c4)c4ccccc43)[C@H]2C)cc1 | active
